According to publication PMC5540273 (PLoS ONE, 2017):

Columns and labels:
Conditions in all cases: concentration: 1 μM, replicates: in singlicate; n = 1
[1] = tested on: ABL2
[2] = tested on: ACVR1B
[3] = tested on: ACVR1
[4] = tested on: ACVR2A
[5] = tested on: ACVR2B
[6] = tested on: ACVRL1
[7] = tested on: T1, ADCK3
T1 construct: gene CABC1

[8] = tested on: ADCK4
[9] = tested on: AKT1
[10] = tested on: AKT2
[11] = tested on: AKT3
[12] = tested on: ALK
[13] = tested on: T2, AMPK-alpha1
T2 construct: gene PRKAA1

[14] = tested on: T3, AMPK-alpha2
T3 construct: gene PRKAA2

[15] = tested on: ANKK1
[16] = tested on: T4, ARK5
T4 construct: gene NUAK1

[17] = tested on: T5, ASK1
T5 construct: gene MAP3K5

[18] = tested on: T6, ASK2
T6 construct: gene MAP3K6

[19] = tested on: AURKA
[20] = tested on: AURKB
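Further: KINOMEscan kinase panel screen.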

| Structure (SMILES) | %Inh [1] [%] | %Inh [2] [%] | %Inh [3] [%] | %Inh [4] [%] | %Inh [5] [%] | %Inh [6] [%] | %Inh [7] [%] | %Inh [8] [%] | %Inh [9] [%] | %Inh [10] [%] | %Inh [11] [%] | %Inh [12] [%] | %Inh [13] [%] | %Inh [14] [%] | %Inh [15] [%] | %Inh [16] [%] | %Inh [17] [%] | %Inh [18] [%] | %Inh [19] [%] | %Inh [20] [%] |
| --- | --- | --- | --- | --- | --- | --- | --- | --- | --- | --- | --- | --- | --- | --- | --- | --- | --- | --- | --- | --- |
| OCCOCCn1ccc2ncnc(Nc3ccc(Oc4cccc(Cl)c4)c(Cl)c3)c21 | 0 | 0 | 0 | 8 | 0 | 0 | 2 | 0 | 0 | 0 | 0 | 0 | 0 | 0 | 0 | 0 | 0 | 0 | 0 | 0 |
| CS(=O)(=O)CCNCc1ccc(-c2ccc3ncnc(Nc4ccc(OCc5ccccc5)c(Cl)c4)c3c2)o1.Cl [GW574783] | 0 | 0 | 2 | 4 | 22 | 0 | 23 | 20 | 46 | 21 | 27 | 18 | 9 | 24 | 0 | 18 | 0 | 0 | 0 | 4 |
| COc1cc2c(Nc3cccc(NC(=O)c4ccccc4)c3)ncnc2cc1OCCCN1CCOCC1 [GSK223810] | 21 | 7 | 5 | 0 | 0 | 0 | 30 | 12 | 0 | 19 | 0 | 21 | 18 | 12 | 16 | 0 | 0 | 3 | 25 | 23 |
| COc1ccc(NC(=O)Nc2ccc(C)c(-c3ccc(C(=O)Nc4ccncc4)cc3)c2)cc1 [GSK1398475] | 12 | 0 | 43 | 0 | 0 | 0 | 19 | 34 | 0 | 0 | 0 | 18 | 0 | 0 | 10 | 0 | 4 | 0 | 4 | 0 |
| O=C(Nc1ccccc1)Nc1ccc(Oc2ccc3nccn3n2)cc1 | 27 | 0 | 5 | 24 | 9 | 0 | 15 | 1 | 13 | 0 | 10 | 0 | 25 | 0 | 0 | 0 | 8 | 0 | 0 | 68 |
